In PubChem BioAssay (NCI):
This is part of a sample that, as a whole, favours compounds with a hit. Of some 79,000 tested, about 15% had one in any assay. Active and inactive are the calls of the source. Rule as the data show it: active = growth inhibition above about 70%; inactive = the rest.

Legend:
[1] = NCI Yeast Anticancer Drug Screen. Data for the rad52 strain (AID 147);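 also: 0% = growth of vehicle-treated control cultures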; settings: S. cerevisiae rad52 mutant growth inhibition, hits give high values
How it was run: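 Genetically altered yeast (DNA damage repair defect) treated with compound; inhibition calculated relative to vehicle.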

[2] = NCI Yeast Anticancer Drug Screen. Data for the wt1 strain (AID 149);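 also: 0% = growth of vehicle-treated wt1 cultures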; settings: S. cerevisiae wt1 strain (SPY 50644) growth inhibition, hits give high values
How it was run: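 Each compound is tested on wt1 yeast and the loss of growth versus vehicle gives the inhibition value.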

[3] = NCI Yeast Anticancer Drug Screen. Data for the rad50EPP+ strain (AID 151);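 also: 0% = growth of vehicle-treated control cultures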; settings: S. cerevisiae rad50 mutant strain, hits give high values
How it was run: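 Strain rad50EPP+; compound exposure; % growth inhibition vs vehicle.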

[4] = NCI Yeast Anticancer Drug Screen. Data for the mgt1 strain (AID 153); settings: S. cerevisiae mgt1 mutant growth inhibition, hits give high values
How it was run: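 Read-out: yeast growth inhibition vs vehicle control. Strain mgt1, drawn from a panel altered in DNA damage repair or cell cycle control.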

[5] = NCI Yeast Anticancer Drug Screen. Data for the rad50 strain (AID 155);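 also: 0% = growth of vehicle-only cultures of the same strain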; settings: S. cerevisiae rad50 strain growth inhibition, hits give high values
How it was run: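 Vehicle-treated cultures provide the reference for the growth inhibition reported for compound-exposed, repair-deficient yeast.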

[6] = NCI Yeast Anticancer Drug Screen. Data for the mec2-1 strain (AID 157); settings: S. cerevisiae mec2-1 strain, hits give high values
How it was run: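 Cells of the genetically defined mec2-1 yeast strain are incubated with test compound. Inhibition of growth is calculated against vehicle-treated controls.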

[7] = NCI Yeast Anticancer Drug Screen. Data for the rad14 strain (AID 159);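 also: 0% = growth of vehicle-treated control cultures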; settings: S. cerevisiae rad14 strain growth inhibition, hits give high values
How it was run: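 Inhibition of growth is reported for a repair-deficient yeast mutant following compound treatment, calculated relative to cultures that received vehicle.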

[8] = NCI Yeast Anticancer Drug Screen. Data for the sgs1 mgt1 strain (AID 161);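 also: 0% = growth of cultures given vehicle only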; settings: S. cerevisiae sgs1 mgt1 strain, hits give high values
How it was run: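 Test agents were incubated with a DNA-repair-mutant yeast strain. Growth was then read and compared against vehicle-treated controls.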

[9] = NCI Yeast Anticancer Drug Screen. Data for the CLN2oe strain (AID 163);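 also: 0% = growth of vehicle-only control cultures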; settings: S. cerevisiae CLN2oe strain, hits give high values
How it was run: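 Strain altered in cell-cycle control, incubated with compound; growth compared to solvent-treated controls.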

[10] = NCI Yeast Anticancer Drug Screen. Data for the cln2 rad14 strain (AID 165);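 also: 0% = growth equal to vehicle treated cultures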; settings: S. cerevisiae cln2 rad14 strain, hits give high values
How it was run: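 The screen exposed genetically defined yeast (cln2 rad14) to test compounds and scored growth inhibition relative to vehicle-treated controls.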

[11] = NCI Yeast Anticancer Drug Screen. Data for the bub3 strain (AID 167); settings: S. cerevisiae bub3 mutant strain, hits give high values
How it was run: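 Mutant yeast screening strain plus compound; vehicle-treated cultures serve as the 0% inhibition reference.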

[12] = NCI Yeast Anticancer Drug Screen. Data for the wt2 strain (AID 169); settings: S. cerevisiae wt2 strain growth inhibition, hits give high values
How it was run: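 Steps: yeast strain treated with compound; growth recorded; inhibition calculated relative to cultures given vehicle alone.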

[13] = NCI Yeast Anticancer Drug Screen. Data for the mlh1 strain (AID 171);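 also: 0% = growth of vehicle-treated control cultures of the same strain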; settings: S. cerevisiae mlh1 strain growth inhibition, hits give high values
How it was run: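 Yeast screen: mutant strain plus compound, growth scored against vehicle control wells.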

[14] = NCI Yeast Anticancer Drug Screen. Data for the mlh1 rad18 strain (AID 175); settings: S. cerevisiae mlh1 rad18 strain growth inhibition, hits give high values
How it was run: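 Compound-treated yeast growth, normalised to vehicle controls. Strain bears defined DNA repair mutations.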

[15] = NCI Yeast Anticancer Drug Screen. Data for the rad18 strain (AID 177); settings: S. cerevisiae rad18 mutant growth inhibition, hits give high values
How it was run: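 Inhibition values reflect reduced yeast growth compared with vehicle-treated controls, using a strain engineered with a DNA damage repair defect.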

[16] = NCI Yeast Anticancer Drug Screen. Data for the sgs1 strain (AID 173);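 also: 0% = growth of vehicle-only control cultures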; settings: S. cerevisiae sgs1 mutant, hits give high values
How it was run: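 Inhibition of yeast growth served as the measure. The mutant strain was treated with each compound, and growth was normalised to cultures receiving vehicle alone.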

[17] = at 5.0 µM (retest, dose inferred, filed as 0.5)
[18] = at 50.0 µM (retest, dose inferred, filed as 5.0)

Measured: growth inhibition

Cc1ccc2c(c1)C1(SC(C)C(=O)N1c1ccc(Cl)cc1)C(=O)N2 (stereo not drawn)
active: [1]; at 33.0 µM 96% | [1]; at 100.0 µM 99% | [2]; at 100.0 µM 99% | [4]; at 33.0 µM 94% | [4]; at 100.0 µM 99% | [5]; at 33.0 µM 94% | [5]; [18] 97% | [5]; at 50.0 µM 98.8% | [5]; at 100.0 µM 99% | [6]; at 33.0 µM 85% | [6]; at 50.0 µM 98.5% | [6]; at 100.0 µM 99% | [7]; at 33.0 µM 96% | [7]; at 100.0 µM 99% | [8]; [18] 94% | [8]; at 50.0 µM 99.4% | [9]; at 33.0 µM 91% | [9]; at 100.0 µM 99% | [10]; at 50.0 µM 97.7% | [11]; at 33.0 µM 90% | [11]; [18] 88% | [11]; at 50.0 µM 74.5% | [11]; at 100.0 µM 99% | [12]; at 33.0 µM 98% | [12]; at 100.0 µM 99% | [13]; at 33.0 µM 95% | [13]; at 100.0 µM 99% | [14]; [18] 98% | [14]; at 50.0 µM 99% | [15]; at 33.0 µM 97% | [15]; at 100.0 µM 98%
inactive: [1]; at 1.2 µM 0% | [1]; at 3.7 µM 4% | [1]; at 11.0 µM 16% | [2]; at 1.2 µM 0% | [2]; at 3.7 µM 5% | [2]; at 11.0 µM 4% | [2]; at 33.0 µM 55% | [3]; at 1.2 µM -2% | [3]; at 3.7 µM -1% | [3]; at 11.0 µM 1% | [3]; at 33.0 µM -2% | [3]; at 100.0 µM -3% | [4]; at 1.2 µM -5% | [4]; at 3.7 µM -6% | [4]; at 11.0 µM 3% | [5]; at 1.2 µM -2% | [5]; at 3.7 µM 1% | [5]; [17] 12% | [5]; at 11.0 µM 9% | [6]; at 1.2 µM -2% | [6]; at 3.7 µM 5% | [6]; [17] -12% | [6]; at 11.0 µM 12% | [6]; [18] 17% | [7]; at 1.2 µM -3% | [7]; at 3.7 µM 3% | [7]; at 11.0 µM 12% | [8]; [17] 8% | [9]; at 1.2 µM -1% | [9]; at 3.7 µM -11% | [9]; at 11.0 µM 4% | [10]; [17] 4% | [10]; [18] 49% | [11]; at 1.2 µM 3% | [11]; at 3.7 µM 10% | [11]; [17] 19% | [11]; at 11.0 µM 30% | [12]; at 1.2 µM -2% | [12]; at 3.7 µM 1% | [12]; at 11.0 µM 8% | [13]; at 1.2 µM -1% | [13]; at 3.7 µM 3% | [13]; at 11.0 µM 17% | [14]; [17] 51% | [15]; at 1.2 µM 4% | [15]; at 3.7 µM 17% | [15]; at 11.0 µM 54%

CCOC(=O)C#Cc1ccc([N+](=O)[O-])cc1
inactive: [1]; at 1.2 µM 0% | [1]; at 3.7 µM -1% | [1]; at 11.0 µM -6% | [1]; at 33.0 µM 3% | [1]; at 100.0 µM 17% | [2]; at 1.2 µM 2% | [2]; at 3.7 µM 1% | [2]; at 11.0 µM 3% | [2]; at 33.0 µM 8% | [2]; at 100.0 µM 25% | [3]; at 1.2 µM 8% | [3]; at 3.7 µM 4% | [3]; at 11.0 µM 7% | [3]; at 33.0 µM 23% | [3]; at 100.0 µM 61% | [4]; at 1.2 µM 1% | [4]; at 3.7 µM -4% | [4]; at 11.0 µM -6% | [4]; at 33.0 µM 5% | [4]; at 100.0 µM 12% | [5]; at 1.2 µM 0% | [5]; at 3.7 µM 4% | [5]; [17] 15% | [5]; at 11.0 µM 3% | [5]; at 33.0 µM 18% | [5]; [18] 50% | [5]; at 100.0 µM 46% | [6]; at 1.2 µM 4% | [6]; at 3.7 µM -5% | [6]; [17] 12% | [6]; at 11.0 µM 7% | [6]; at 33.0 µM -1% | [6]; [18] 36% | [6]; at 100.0 µM 6% | [7]; at 1.2 µM 1% | [7]; at 3.7 µM -4% | [7]; at 11.0 µM 4% | [7]; at 33.0 µM 4% | [7]; at 100.0 µM 5% | [8]; [17] 31% | [8]; at 50.0 µM 50.5% | [9]; at 1.2 µM 1% | [9]; at 3.7 µM -2% | [9]; at 11.0 µM -3% | [9]; at 33.0 µM 2% | [9]; at 100.0 µM 10% | [10]; [17] -43% | [10]; [18] -7% | [11]; at 1.2 µM -10% | [11]; at 3.7 µM -24% | [11]; [17] -10% | [11]; at 11.0 µM -1% | [11]; at 33.0 µM 1% | [11]; [18] 28% | [11]; at 100.0 µM -8% | [12]; at 1.2 µM -1% | [12]; at 3.7 µM 1% | [12]; at 11.0 µM 4% | [12]; at 33.0 µM 7% | [12]; at 100.0 µM 11% | [13]; at 1.2 µM -4% | [13]; at 3.7 µM -3% | [13]; at 11.0 µM -10% | [13]; at 33.0 µM -21% | [13]; at 100.0 µM -5% | [16]; at 1.2 µM 1% | [16]; at 3.7 µM 0% | [16]; at 11.0 µM 5% | [16]; at 33.0 µM 6% | [16]; at 100.0 µM 15% | [15]; at 1.2 µM -1% | [15]; at 3.7 µM -2% | [15]; at 11.0 µM 0% | [15]; at 33.0 µM 15% | [15]; at 100.0 µM 64%
active: [5]; at 50.0 µM 96% | [6]; at 50.0 µM 95% | [8]; [18] 72% | [10]; at 50.0 µM 96.8% | [11]; at 50.0 µM 95.5%
